According to PMC5515408, “Sequence-specific DNA binding by MYC/MAX to low-affinity non-E-box motifs”:
The full ranking holds about 4,500 sequences; the median of “log2 normalized fluorescence” is about -0.34, and the highest 2% start at about 3.3. What follows is part of a selection rich in the highest values, with near analogues and random picks from the rest.

Each sequence was assayed against MAX:MAX (p21) (human, UniProt P61244-2 1-151) (assay: protein-binding microarray (anti-MAX antibody); PBM: 15 mM Tris-HCl pH 7.5, 100 mM KCl, 0.075% NP40, 7.5 mM beta-mercaptoethanol, 375 ng/ul BSA, 8 ng/ul poly(dA-dT):(dA-dT), 550 ng complex, 60 min, room tempe; high values mean tight binding). Settings: protein: recombinant; tags: 6xHis; chain copies: 2; label: 3' end of printed strand (linker) attached to glass slide; dsDNA, one strand shown.
Sequence of MAX:MAX (p21) (P61244 other isoform, or with tags, fused parts or gaps): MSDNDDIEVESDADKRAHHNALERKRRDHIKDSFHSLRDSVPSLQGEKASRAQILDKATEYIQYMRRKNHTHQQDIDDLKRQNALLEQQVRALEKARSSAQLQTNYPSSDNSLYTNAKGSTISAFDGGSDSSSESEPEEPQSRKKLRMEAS
Method in brief: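 For each of ~5000 unique double-stranded 12-nt sequences, spotted in triplicate on a custom Agilent glass array, binding of His-tagged human MYC:MAX or MAX:MAX dimers is reported as log2 normalized fluorescence. The dimers (550 ng, E. coli-expressed) were incubated for 60 min at room temperature in Tris-KCl buffer, pH 7.5, with NP40, BSA and poly(dA-dT) competitor. Detection used anti-MAX and secondary antibodies with a 543 nm scan.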

Q: For “CCGGCAGAAACGTGTTATTAATAGCTAAGATTACTATATCGACG”, which binding signal is on record?
A: 2.96 log2 normalized fluorescence

Q: For “CCGGCCAACACGTTGTATTAATAGCTAAGATTACTATATCGACG”, which binding signal is on record?
A: 3.07 log2 normalized fluorescence

Q: For “CCGGCTCACACGTTTTATTAATAGCTAAGATTACTATATCGACG”, which binding signal is on record?
A: 3.25 log2 normalized fluorescence

Q: For “CCGGCTGAGGGTTCGTATTAATAGCTAAGATTACTATATCGACG”, which binding signal is on record?
A: -0.732 log2 normalized fluorescence

Q: With “CCGGCTTACACGTGCTATTAATAGCTAAGATTACTATATCGACG” as the sequence, how does the binding signal read?
A: 3.57 log2 normalized fluorescence

Q: For “CCGGCGGGCACGTGGGATTAATAGCTAAGATTACTATATCGACG”, which binding signal is on record?
A: 3.48 log2 normalized fluorescence

Q: “CCGGCTGAAGCGGTGTATTAATAGCTAAGATTACTATATCGACG” was tested. Which binding signal did it give?
A: -0.554 log2 normalized fluorescence

Q: How did the binding signal turn out when “CCGGCTGACACGTGCCCTTAATAGCTAAGATTACTATATCGACG” was run?
A: 3.16 log2 normalized fluorescence

Q: For “CCGGCTGACACGTGTACTTAATAGCTAAGATTACTATATCGACG”, which binding signal is on record?
A: 3.15 log2 normalized fluorescence

Q: For “CCGGCTGACGTACAGTATTAATAGCTAAGATTACTATATCGACG”, which binding signal is on record?
A: -0.0346 log2 normalized fluorescence

Q: How did the binding signal turn out when “CCGGCTGATTGCGAGTATTAATAGCTAAGATTACTATATCGACG” was run?
A: -0.512 log2 normalized fluorescence

Q: How did the binding signal turn out when “CCGGCTGACCGCGAGTATTAATAGCTAAGATTACTATATCGACG” was run?
A: 1.06 log2 normalized fluorescence

Q: Which binding signal does the source give for “CCGGCTGAAACTTGGTATTAATAGCTAAGATTACTATATCGACG” here?
A: -0.705 log2 normalized fluorescence

Q: With “CCGGCTGACTGGATGTATTAATAGCTAAGATTACTATATCGACG” as the sequence, how does the binding signal read?
A: -0.202 log2 normalized fluorescence

Q: How did the binding signal turn out when “CCGGCTGGCACGTGGTGTTAATAGCTAAGATTACTATATCGACG” was run?
A: 3.4 log2 normalized fluorescence

Q: For “CCGGCTGACACGCCATATTAATAGCTAAGATTACTATATCGACG”, which binding signal is on record?
A: 2.41 log2 normalized fluorescence

Q: Which binding signal does the source give for “CCGGCTGAAGGCAAGTATTAATAGCTAAGATTACTATATCGACG” here?
A: -0.39 log2 normalized fluorescence

Q: For “CCGGCTGACCGGTAGTATTAATAGCTAAGATTACTATATCGACG”, which binding signal is on record?
A: -0.573 log2 normalized fluorescence

Q: “CCGGCTGAACTCGGGTATTAATAGCTAAGATTACTATATCGACG” was tested. Which binding signal did it give?
A: -0.618 log2 normalized fluorescence

Q: For “CCGGCTGACACGTAGCTTTAATAGCTAAGATTACTATATCGACG”, which binding signal is on record?
A: 1.51 log2 normalized fluorescence

Q: With “CCGGCTGACACGTGTTATTAATAGCTAAGATTACTATATCGACG” as the sequence, how does the binding signal read?
A: 3.29 log2 normalized fluorescence

Q: How did the binding signal turn out when “CCGGCAAACACGTAGTATTAATAGCTAAGATTACTATATCGACG” was run?
A: 2.6 log2 normalized fluorescence

Q: How did the binding signal turn out when “CCGGCTGAGAGCGCGTATTAATAGCTAAGATTACTATATCGACG” was run?
A: -0.456 log2 normalized fluorescence

Q: Which binding signal does the source give for “CCGGCACACACGTGGTATTAATAGCTAAGATTACTATATCGACG” here?
A: 3.32 log2 normalized fluorescence

Q: How did the binding signal turn out when “CCGGCTCTCACGTGGTCTTAATAGCTAAGATTACTATATCGACG” was run?
A: 3.06 log2 normalized fluorescence

Q: For “CCGGCTGAAGCCTGGTATTAATAGCTAAGATTACTATATCGACG”, which binding signal is on record?
A: 0.476 log2 normalized fluorescence

Q: Which binding signal does the source give for “CCGGCTGACTCGTGCTATTAATAGCTAAGATTACTATATCGACG” here?
A: 3.13 log2 normalized fluorescence

Q: With “CCGGCTGAGTCCTCGTATTAATAGCTAAGATTACTATATCGACG” as the sequence, how does the binding signal read?
A: -0.692 log2 normalized fluorescence

Q: With “CCGGCTGAACAATCGTATTAATAGCTAAGATTACTATATCGACG” as the sequence, how does the binding signal read?
A: -0.744 log2 normalized fluorescence

Q: For “CCGGCATACACTTGGTATTAATAGCTAAGATTACTATATCGACG”, which binding signal is on record?
A: 1.54 log2 normalized fluorescence

Q: How did the binding signal turn out when “CCGGCGGACCCGTGGTATTAATAGCTAAGATTACTATATCGACG” was run?
A: 2.46 log2 normalized fluorescence

Q: “CCGGCTGACACGTGGGTTTAATAGCTAAGATTACTATATCGACG” was tested. Which binding signal did it give?
A: 3.39 log2 normalized fluorescence

Q: Which binding signal does the source give for “CCGGCTGACACGTGGTTTTAATAGCTAAGATTACTATATCGACG” here?
A: 3.37 log2 normalized fluorescence

Q: How did the binding signal turn out when “CCGGCTGGCACGTGGTATTAATAGCTAAGATTACTATATCGACG” was run?
A: 3.26 log2 normalized fluorescence

Q: How did the binding signal turn out when “CCGGCTGAGATGGAGTATTAATAGCTAAGATTACTATATCGACG” was run?
A: -0.522 log2 normalized fluorescence

Q: With “CCGGCTGACACGTTGTTTTAATAGCTAAGATTACTATATCGACG” as the sequence, how does the binding signal read?
A: 3.22 log2 normalized fluorescence

Q: Which binding signal does the source give for “CCGGCTGACACGTGTTTTTAATAGCTAAGATTACTATATCGACG” here?
A: 3.34 log2 normalized fluorescence

Q: How did the binding signal turn out when “CCGGCTTATACGTGATATTAATAGCTAAGATTACTATATCGACG” was run?
A: 0.467 log2 normalized fluorescence

Q: “CCGGCTGACACGTGAGTTTAATAGCTAAGATTACTATATCGACG” was tested. Which binding signal did it give?
A: 3.25 log2 normalized fluorescence

Q: Which binding signal does the source give for “CCGGCTGAACGCTGGTATTAATAGCTAAGATTACTATATCGACG” here?
A: 0.233 log2 normalized fluorescence

Q: How did the binding signal turn out when “CCGGCCCGCCAAAGCATTTAATAGCTAAGATTACTATATCGACG” was run?
A: 0.154 log2 normalized fluorescence

Q: “CCGGCTGATGGTAGGTATTAATAGCTAAGATTACTATATCGACG” was tested. Which binding signal did it give?
A: 0.124 log2 normalized fluorescence

Q: For “CCGGCTGACACGTGAAGTTAATAGCTAAGATTACTATATCGACG”, which binding signal is on record?
A: 3.15 log2 normalized fluorescence

Q: Which binding signal does the source give for “CCGGCTGAATCCCAGTATTAATAGCTAAGATTACTATATCGACG” here?
A: -0.681 log2 normalized fluorescence

Q: Which binding signal does the source give for “CCGGCTGAGAGCGTGTATTAATAGCTAAGATTACTATATCGACG” here?
A: 2.11 log2 normalized fluorescence

Q: For “CCGGCTGAGGCGGCGTATTAATAGCTAAGATTACTATATCGACG”, which binding signal is on record?
A: -0.641 log2 normalized fluorescence

Q: “CCGGCTGACACGTAGCATTAATAGCTAAGATTACTATATCGACG” was tested. Which binding signal did it give?
A: 1.7 log2 normalized fluorescence

Q: Which binding signal does the source give for “CCGGCTGACCGCCGGTATTAATAGCTAAGATTACTATATCGACG” here?
A: -0.241 log2 normalized fluorescence

Q: With “CCGGCTAAGACGTGGTATTAATAGCTAAGATTACTATATCGACG” as the sequence, how does the binding signal read?
A: 1.75 log2 normalized fluorescence

Q: For “CCGGCTGACCCATGGTTTTAATAGCTAAGATTACTATATCGACG”, which binding signal is on record?
A: 2 log2 normalized fluorescence

Q: Which binding signal does the source give for “CCGGCTGATCGTCAGTATTAATAGCTAAGATTACTATATCGACG” here?
A: -0.695 log2 normalized fluorescence

Q: How did the binding signal turn out when “CCGGCTGACACGTGTGATTAATAGCTAAGATTACTATATCGACG” was run?
A: 3.24 log2 normalized fluorescence

Q: For “CCGGCTACGACGTGGTATTAATAGCTAAGATTACTATATCGACG”, which binding signal is on record?
A: 2.57 log2 normalized fluorescence

Q: Which binding signal does the source give for “CCGGCTGAAGAGAGGTATTAATAGCTAAGATTACTATATCGACG” here?
A: -0.631 log2 normalized fluorescence

Q: Which binding signal does the source give for “CCGGCGCACACGTGGTATTAATAGCTAAGATTACTATATCGACG” here?
A: 3.29 log2 normalized fluorescence

Q: How did the binding signal turn out when “CCGGCCGCCACGTAGTATTAATAGCTAAGATTACTATATCGACG” was run?
A: 1.58 log2 normalized fluorescence

Q: For “CCGGCCGACACATGGTTTTAATAGCTAAGATTACTATATCGACG”, which binding signal is on record?
A: 3.32 log2 normalized fluorescence

Q: Which binding signal does the source give for “CCGGCTGACACGTATCATTAATAGCTAAGATTACTATATCGACG” here?
A: 1.42 log2 normalized fluorescence

Q: With “CCGGCTGACAAATCGTATTAATAGCTAAGATTACTATATCGACG” as the sequence, how does the binding signal read?
A: -0.658 log2 normalized fluorescence

Q: How did the binding signal turn out when “CCGGCTGACAAGCAGTATTAATAGCTAAGATTACTATATCGACG” was run?
A: -0.299 log2 normalized fluorescence

Q: “CCGGCTGACATTTGGTGTTAATAGCTAAGATTACTATATCGACG” was tested. Which binding signal did it give?
A: -0.316 log2 normalized fluorescence

Q: “CCGGCTGAGTCTGCGTATTAATAGCTAAGATTACTATATCGACG” was tested. Which binding signal did it give?
A: -0.699 log2 normalized fluorescence

Q: “CCGGCTGCCACGTGCTTTTAATAGCTAAGATTACTATATCGACG” was tested. Which binding signal did it give?
A: 3.14 log2 normalized fluorescence

Q: Which binding signal does the source give for “CCGGCTGATGCAGCGTATTAATAGCTAAGATTACTATATCGACG” here?
A: -0.0989 log2 normalized fluorescence

Q: For “CCGGCTGACCTGATGTATTAATAGCTAAGATTACTATATCGACG”, which binding signal is on record?
A: 0.381 log2 normalized fluorescence

Q: How did the binding signal turn out when “CCGGCTGACACGGGTTTTTAATAGCTAAGATTACTATATCGACG” was run?
A: 2.09 log2 normalized fluorescence

Q: For “CCGGCTCCCACGTGGTATTAATAGCTAAGATTACTATATCGACG”, which binding signal is on record?
A: 3.4 log2 normalized fluorescence

Q: How did the binding signal turn out when “CCGGCTCCCACCTGGTATTAATAGCTAAGATTACTATATCGACG” was run?
A: 2.61 log2 normalized fluorescence

Q: “CCGGCTGACTCACTGTATTAATAGCTAAGATTACTATATCGACG” was tested. Which binding signal did it give?
A: -0.209 log2 normalized fluorescence

Q: How did the binding signal turn out when “CCGGCTGACGGGCGGTATTAATAGCTAAGATTACTATATCGACG” was run?
A: -0.202 log2 normalized fluorescence

Q: “CCGGCTGACACGTGGATTTAATAGCTAAGATTACTATATCGACG” was tested. Which binding signal did it give?
A: 3.24 log2 normalized fluorescence

Q: For “CCGGCTGAGCAGGGGTATTAATAGCTAAGATTACTATATCGACG”, which binding signal is on record?
A: 0.451 log2 normalized fluorescence

Q: How did the binding signal turn out when “CCGGCAGACACGTGATATTAATAGCTAAGATTACTATATCGACG” was run?
A: 3.29 log2 normalized fluorescence

Q: Which binding signal does the source give for “CCGGCTGAGCACAAGTATTAATAGCTAAGATTACTATATCGACG” here?
A: 0.993 log2 normalized fluorescence

Q: “CCGGCTGAGGGAGCGTATTAATAGCTAAGATTACTATATCGACG” was tested. Which binding signal did it give?
A: -0.434 log2 normalized fluorescence

Q: How did the binding signal turn out when “CCGGCTCTCACGTGGTATTAATAGCTAAGATTACTATATCGACG” was run?
A: 3.5 log2 normalized fluorescence

Q: “CCGGCTGACACGTTATATTAATAGCTAAGATTACTATATCGACG” was tested. Which binding signal did it give?
A: 2.87 log2 normalized fluorescence
